Where “and” joins values, the source holds several entries; their conditions need not be identical. Equal values may be shown once. Compounds without any hit were thinned out: in the full panel of roughly 83,000, 20% have a hit.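 Method: cells in 96-well plates; compound added at one concentration; 48 h incubation; percent growth measured; values under 10 scored active.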 Calls of active or inactive are those of the source. Starred links: 1 amine or outer side, 2 acyl side, 3 side chain; linkers in the order of their positions; H or OH if unused. Positions of bridges follow the written chain, without caps; N, C: chain ends. Non-standard residues stand in square brackets, D forms with d. Residues, ends and D or L forms follow the SMILES beside them. Chains are numbered I, II in the order given. Actinocin(9to1) = Cc1c2oc3c(C)ccc(C(=O)[*:1])c3nc-2c(C(=O)[*:2])c(N)c1=O; aThr = C[C@H](O)[C@H](N)C(=O)O; NMeV = CN[C@H](C(=O)O)C(C)C; Sar = CNCC(=O)O
Test system: MCF7 breast
Experiment: NCI-60 one-dose screen, 48 h (100 = growth as untreated, 0 = no growth, -100 = all killed)
Conditions: 10 µM

| SMILES | growth |
| --- | --- |
| CSc1ccc2c(c1)C(N1CCN(C)CC1)Cc1ccccc1S2 (stereo not drawn) | 20.9% (inactive) |
| CCCCCCCCCCCCCCCCCN | 100% (inactive) |
| S=c1[nH]nc(Cc2ccccc2)c(=S)[nH]1 | 96.5% (inactive) |
| N#C/C(=C1C=C/C(=N\O)C(Cl)=C\1)c1ccccc1 | 14.8% (inactive) |
| BrC/C=C/C[P+](c1ccccc1)(c1ccccc1)c1ccccc1 | 20.3% (inactive) |
| O=C(/C(=C/c1ccccc1)CBr)c1ccccc1 | 42.9% (inactive) |
| Cc1cc(NCCCN(C)C)c2ccc3c(ccc4c(NCCCN(C)C)cc(C)nc43)c2n1 | -89% (active) |
| Nc1ccc2cc(Br)c3ccccc3c2c1 | 35.1% (inactive) |
| CN(C)CCC(=O)c1c[nH]c2ccccc12 | 93.2% (inactive) |
| Cc1cnc(/C=N\NC(N)=S)c2cccc(N)c12 | 9.29% (active) |
| O=c1[nH]cc(F)c(=O)[nH]1 | 29.6% (inactive) and 18.3% (inactive) |
| CN1CCN(c2ccc3nc(-c4ccc5nc(-c6ccc(O)cc6)[nH]c5c4)[nH]c3c2)CC1 | 34.5% (inactive) |
| COc1cc(C(C)(C)C)cc(OC)c1C(O)(c1c(OC)cc(C(C)(C)C)cc1OC)c1c(OC)cc(C(C)(C)C)cc1OC | -88.6% (active) |
| Cc1c2oc3c(C)ccc(C(=O)N[C@@H]4C(=O)N[C@H](C(C)C)C(=O)N5CCC[C@H]5C(=O)N(C)CC(=O)N(C)[C@@H](C(C)C)C(=O)O[C@H]4C)c3nc-2c(C(=O)N[C@@H]2C(=O)N[C@H](C(C)C)C(=O)N3CCC[C@H]3C(=O)N(C)CC(=O)N(C)[C@@H](C(C)C)C(=O)O[C@H]2C)c(N)c1=O (I: [aThr][dV]P[Sar][NMeV] / II: [aThr][dV]P[Sar][NMeV]; ester I:1-I:C, II:1-II:C; linker I:N-II:N via Actinocin(9to1)) | -15.3% (active) |

Test system: HCT-116 colon
Experiment: as above
Conditions: 10 µM

| SMILES | growth |
| --- | --- |
| CSc1ccc2c(c1)C(N1CCN(C)CC1)Cc1ccccc1S2 (stereo not drawn) | 29.3% (inactive) |
| CCCCCCCCCCCCCCCCCN | 102% (inactive) |
| S=c1[nH]nc(Cc2ccccc2)c(=S)[nH]1 | 100% (inactive) |
| N#C/C(=C1C=C/C(=N\O)C(Cl)=C\1)c1ccccc1 | 5.69% (active) |
| BrC/C=C/C[P+](c1ccccc1)(c1ccccc1)c1ccccc1 | 14.8% (inactive) |
| O=C(/C(=C/c1ccccc1)CBr)c1ccccc1 | 35.8% (inactive) |
| Cc1cc(NCCCN(C)C)c2ccc3c(ccc4c(NCCCN(C)C)cc(C)nc43)c2n1 | -15.4% (active) |
| Nc1ccc2cc(Br)c3ccccc3c2c1 | 71.1% (inactive) |
| CN(C)CCC(=O)c1c[nH]c2ccccc12 | 103% (inactive) |
| Cc1cnc(/C=N\NC(N)=S)c2cccc(N)c12 | 17.4% (inactive) |
| O=c1[nH]cc(F)c(=O)[nH]1 | 33.9% (inactive) and 46.9% (inactive) |
| CN1CCN(c2ccc3nc(-c4ccc5nc(-c6ccc(O)cc6)[nH]c5c4)[nH]c3c2)CC1 | 48.3% (inactive) |
| COc1cc(C(C)(C)C)cc(OC)c1C(O)(c1c(OC)cc(C(C)(C)C)cc1OC)c1c(OC)cc(C(C)(C)C)cc1OC | -100% (active) |
| Cc1c2oc3c(C)ccc(C(=O)N[C@@H]4C(=O)N[C@H](C(C)C)C(=O)N5CCC[C@H]5C(=O)N(C)CC(=O)N(C)[C@@H](C(C)C)C(=O)O[C@H]4C)c3nc-2c(C(=O)N[C@@H]2C(=O)N[C@H](C(C)C)C(=O)N3CCC[C@H]3C(=O)N(C)CC(=O)N(C)[C@@H](C(C)C)C(=O)O[C@H]2C)c(N)c1=O (I: [aThr][dV]P[Sar][NMeV] / II: [aThr][dV]P[Sar][NMeV]; ester I:1-I:C, II:1-II:C; linker I:N-II:N via Actinocin(9to1)) | -29.5% (active) |

— PubChem BioAssay (NCI)
